The sample as a whole holds a higher share of hits than the screen did.
Pf Dd2 growth = qHTS Primary assay for Inhibitors of Plasmodium falciparum Dd2 growth in vitro; Potency, µM (top dose mostly 28.9 µM), for the others: at the top dose activity, negative = inhibition, hits mostly inhibitors; 4.3% of 120,000 active; P. falciparum Dd2 growth, SYBR Green, 72 h; active = well fitted inhibition curve with a large enough effect;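 note: plate controls were DMSO vehicle for no effect and reference drug for full effect; nearly all actives have a fitted effect of over 65% in size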
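Infected erythrocytes (Dd2, 0.3% parasitemia, 2.5% hematocrit final) are added to compound in RPMI-1640/Albumax II medium, grown 72 h at 37C in low oxygen, then lysed with saponin/Triton-X containing SYBR Green and read by fluorescence.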
Numbers without * were called inactive; i = inactive; [ ] = another dose, or the depositor's remark. Potency is the fitted concentration of half-maximal effect.

SMILES	Pf Dd2 growth
Cc1ccc(-c2ccc3nnc(CNC(=O)c4ccccc4F)n3n2)cc1C	-14.0%
COc1ccc(CCc2nc3nccc(-c4ccco4)n3n2)cc1	-17.6%
O=C1[C@@H]2C[C@@H](CN2C2CCOCC2)Oc2ccccc2N1Cc1ccccn1	-15.5%[44.1 µM]
COCCn1c(=O)n([C@H]2CCCN(C(=O)c3cc(F)ccc3F)C2)c2ncccc21	4.4%
COc1ccccc1-c1ccc2ncc(Nc3cccc(O)c3)n2n1	12.6µM*
O=C(Cn1c(=O)oc2ccccc21)N1CCC2(CC1)NCCc1c2[nH]c2ccccc12	8.91µM*
O=c1[nH]c(C2CCCN(Cc3cccnc3)C2)nn1-c1ccc(Cl)cc1 (stereo unspecified)	i
Fc1ccc2c(c1)nc1n2[C@@H](CNCc2cnc3ccccc3c2)COC1	i
CCOc1cc(=O)n2c(c1C(=O)N1CCN(c3ccccc3F)CC1)CCCC2	i
CC(C)c1nnc(C2CN(C(=O)c3cccn3C)CC23CCOCC3)o1 (stereo unspecified)	49.6%
COc1ccc(-c2cnc3n2CC(C(=O)NCCCN2CCN(C)CC2)CC3)cc1 (stereo unspecified)	20.6%
CCOC(=O)c1ccc(NC(=O)CC2Sc3ccc(C(F)(F)F)cc3NC2=O)cc1 (stereo unspecified)	39.8%[0.594 µM]
Cc1nc2c(c(-c3ccc(Cl)cc3)n1)CN(C(=O)c1ccccc1)CC2	-7.3%
COc1ccccc1CCC(=O)N1CCC2(CC1)N=C(c1cccc(Br)c1)NO2	i
COc1ccc(CN2C(=O)CO[C@H]3CN(C(C)C)C[C@H]32)cc1	i
Cc1noc(C)c1-c1cc2cc(CO)oc2c(NCC2CCOCC2)n1	i
O=C1CN(C(=O)c2csc3nc(-c4ccc(C(F)(F)F)cc4)cn23)CCCN1	i
O=C(c1cccc(-n2cnnc2)c1)N1CCCCCC1c1cccc(F)c1 (stereo unspecified)	-28.5%
O=C(Cc1cccnc1)N1C[C@@H](COCC2CC2)[C@H](c2ccncc2)C1	27.5%
CCOc1cc(=O)n2c(c1C(=O)Nc1cc(OC)ccc1OC)CCCC2	12.4%
Cc1cccnc1C(=O)NC1CCN(c2ccc(=O)n(C)n2)CC1	-1.5%
CCOC(=O)c1[nH]c2c(c1Cc1ccccc1)C(=O)CC(c1ccc(OC)cc1)C2 (stereo unspecified)	11.2µM*
c1ccc(-c2nc(CC3CCCNC3)no2)nc1 (stereo unspecified)	-13.5%
COC(=O)CNC(=O)C1CCN(S(=O)(=O)c2cccc3nsnc23)CC1	11.5%
Cc1cc(C(=O)N[C@@H]2CN(Cc3ccccc3)C[C@H]2CN(C)C)n[nH]1	15.9%
SMILES	Pf Dd2 growth
CC(C)(C)C(=O)N[C@H]1CO[C@H]2[C@@H]1OC[C@@H]2Nc1nccc(-c2cccc(C#N)c2)n1	i
CN(C)C(=O)C1CN(C(=O)Nc2cccc(Cl)c2)CC12CCOCC2 (stereo unspecified)	-8.4%
COc1ccccc1Cc1nc2ccccc2nc1SCC(=O)NCc1ccccc1Cl	0.891µM*
CCOc1ccc(C2c3c(-c4ccccc4O)n[nH]c3C(=O)N2Cc2ccncc2)cc1 (stereo unspecified)	14.1µM*
O=C(NCc1cccnc1)c1nc(-c2ccc(Cl)cc2Cl)c2cnccn12	11.2µM*
O=C(c1cccs1)c1cn(CCOc2ccc(F)cc2)c2ccccc12	-29.6%
COc1cccc(NC(=O)C2N(C(C)C)C(=O)C23CCCCC3)c1 (stereo unspecified)	-17.1%
CC(=O)N1CCC(Nc2ncccc2-c2cc(-c3ccccc3)nc3c(C)noc23)CC1	-19.3%[44.1 µM]
COc1ccccc1N1CCN([C@H]2[C@@H]3OC[C@@H](O3)[C@@H](NCc3ccco3)[C@@H]2O)CC1	i
O=C(NC1CCCCCCC1)C1CCN(C(=O)c2ncn3c2COC(c2ccc(Cl)cc2)C3)CC1 (stereo unspecified)	-17.7%
CCN1CCN(Cc2cc3ccc(C)cc3nc2-c2ccc(OC)c(OC)c2)CC1	-28.8%
Cc1ccncc1C(=O)N1CCC(N2CC(OCC3CC3)C23CCCCC3)CC1 (stereo unspecified)	-18.3%
O=C1CC(c2noc(-c3cc(F)cc(F)c3)n2)CN1C1CCCCC1 (stereo unspecified)	i
COc1ccc(C(C)NC(=O)CN2C(=O)NC3(CCS(=O)(=O)CC3)C2=O)cc1 (stereo unspecified)	-15.3%
CC(C)NC(=O)NCc1nnc2n1C(C(=O)N1CCOCC1)CC2 (stereo unspecified)	14.7%
COc1ccc(NC(=O)Cn2cc(S(=O)(=O)N3CCC(C)CC3)c3ccccc3c2=O)cc1Cl	-17.4%
CCN1C(=O)C2(CCN(S(=O)(=O)c3ccc(OC)cc3)CC2)c2ccccc21	62.1%
COc1ccc(OC)c(CNC(=O)c2c(OC)cc(=O)n3c2CCCC3)c1	-4.0%
CCOC(=O)C1(Cc2ccccc2F)CCCN(C(=O)C2=C(C)OCCO2)C1 (stereo unspecified)	-9.7%
OCC#Cc1ccc(CN2CCC3(CCNCC3)C2)cc1	1.7%
Cc1ccc(NC(=O)Cn2nc(Cc3ccncc3)c3ccccc3c2=O)c(Cl)c1	5.7%
CCOC(=O)C1CCCN(S(=O)(=O)c2ccc3c(c2)oc(=O)n3C)C1 (stereo unspecified)	-1.8%
CCc1ccc(NC(=O)CSc2nc3ccccc3nc2Cc2ccc(C)cc2)cc1	8.1%
Cc1ccc(-n2ncc3c(N4CCN(c5ccccc5)CC4)ncnc32)cc1C	61.0%
CCCNC(=O)N1CCC(N2CC(OCC3CC3)C23CCCCC3)CC1 (stereo unspecified)	8.91µM*
SMILES	Pf Dd2 growth
CCOc1ccc(-n2c(/C=C/c3cccc(F)c3)nc3cc(OC)c(OC)cc3c2=O)cc1	i
Cc1noc(C)c1CCC(=O)NC1CCCc2c1[nH]c1ccc(F)cc21 (stereo unspecified)	11.2µM*
CCCCN(CCCC)CCNC(=O)c1cc(-c2cccnc2)nc2ccc(S(=O)(=O)N3CCC(C)CC3)cc12	-24.9%
COc1ccc(OC)c(NC(=O)c2cccn2-c2nnc(N3CCCCC3)s2)c1	-24.7%
COCCn1cnnc1CN(C)c1cc(C2CC(O)C2)ncn1 (stereo unspecified)	-1.8%
COc1ccc(CN2CCCC(CNC(=O)NC(C)C)C2)cc1O (stereo unspecified)	-22.3%
Cc1cc2nc3n(c(=O)c2n1CC(=O)N1CCN(c2ccccc2)CC1)CCCCC3	i
O=S(=O)(NCC1CCOCC1)c1ccccc1F	17.6%
NC(=O)[C@@H]1CCCN1C(=O)C1CCN(c2nc(-c3ccccc3)nc3c2CCC3)CC1	-20.5%
CCOc1ccc(C2c3[nH]c4ccccc4c3CCN2C(=O)Cc2cccc(OCC)c2OCC)cc1 (stereo unspecified)	11.2µM*
O=C1NCc2ccccc2CC12CCN(Cc1ccncc1)CC2	16.1%
CCN(CC)S(=O)(=O)c1ccc(NC(=O)Cn2ncc3c([nH]c4ccccc43)c2=O)cc1	45.0%
COc1ccc(S(=O)(=O)Nc2ccc(C)n(CC(=O)NCc3ccccc3)c2=O)cc1	-12.9%
COc1ccc2c(c1)OCC(CNC(=O)c1noc3c1CCCC3)C2 (stereo unspecified)	-7.8%
CNC(=O)NC[C@H]1CCN(Cc2ccccc2C#N)C[C@H]1N(C)C	i
COc1ccc(CN2C(=O)[C@@H]3C[C@@H](O)CN3C3(CN(Cc4cnc5ccccc5c4)C3)C2=O)cc1	7.08µM*
COc1cccc(NC(=O)c2ccc3c(c2)CCN3S(C)(=O)=O)c1	20.8%
